Assay outcomes as filed in PubChem BioAssay.
MARV entry inh – inhibitors of Marburg virus binding or cell entry | 300,000 tested, 1.8% active | Marburg virus pseudotyped entry inhibition, cell reporter | AID 540276 | Potency, µM (top dose mostly 37.8 µM), for the others: top-dose activity change, negative = inhibition, hits mostly inhibitors; calls by dose curve; tested in HEK293 cells; further: potency means the concentration at half of the fitted maximal effect
Lassa entry inh – Lassa virus entry inhibition; 300,000 tested, 1.2% active; Lassa virus pseudotype entry inhibition, cell reporter; Potency, µM (doses to about 37.9 µM), for inactives: at the top dose activity change, negative = inhibition, usual class: inhibitors; calls by dose curve; tested in HEK293 cells; further: potency means the concentration at half of the fitted maximal effect; nearly all actives have a fitted effect of over 50% in size
FMDV antiviral – foot and mouth disease virus antiviral activity; 410,000 tested, 1.2% active; Potency, µM (doses to about 57.9 µM), for inactives: top-dose activity change, negative = inhibition, usual class: inhibitors; FMDV antiviral cell-based qHTS; calls by dose curve; tested in HEK293T cells; further: read-out not given here; potency means the concentration at half of the fitted maximal effect; nearly all actives have a fitted effect of over 45% in size
HCMV inh – human cytomegalovirus inhibition; HFF cells, HCMV-luciferase reporter, 72 h; stronger effect = lower value; activity change, negative = inhibition, % at 57.5 µM; 410,000 tested, 4.5% active; AID 1259415; in the data active means activity change below about -60%; inconclusive means no clear call, values can overlap the other calls; inactive means above about -39%
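Steps: HFFs plated, 16 h 37C; compounds added; HCMV-luciferase added to MOI 1 PFU/cell; 72 h 37C; OneGlo reagent, 5 min room temperature; luminescence read, normalized to controls.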
* hit, by the source's call; ? = inconclusive; . = no result given; [ ] = another dose, or the depositor's remark. An excerpt weighted towards active compounds, which were near 6.2% of everything screened. On the % scale 0 is the no-effect control and ±100 the full control effect.

SMILES | MARV entry inh | Lassa entry inh | FMDV antiviral | HCMV inh
Cc1nc(Nc2ccncc2)c2oc3ccccc3c2n1 | ? | 28% | ? | -98*
CCN1C(=O)C(Cc2nc3ccccc3c(=O)n2-c2ccccc2)c2cc(Br)ccc21 (configuration not stated) | ? | -14%[46.1 µM] | ? | -70*
CN(C)c1ccc(CNc2ncnc3sccc23)cc1 | ? | 3.5µM* | ? | -82*
COc1ccccc1NC(=O)Cc1csc(NC(=O)c2ccccc2)n1 | -28% | ? | ? | -69*
CCOc1ccccc1NC(=O)c1nnn(CC(=O)Nc2ccc(OC)c(OC)c2)c1N | . | 9%[46.1 µM] | 3% | -22
COC(=O)c1c(N)sc(C(=O)NCCc2ccccc2)c1C | 5µM* | ? | 6.3µM* | ?
COCCNC(=O)CN(Cc1ccccc1)S(=O)(=O)c1ccc2nc(C)sc2c1 | . | . | 8% | -61*
COc1ccccc1NC(=O)Cn1nc(-c2ccncc2)nc1SCC(=O)NC1CCCC1 | ? | -16% | -15% | -76*
O=C(C[n+]1ccccc1)N/N=C/c1cc(Br)ccc1F | 0% | 15% | -7% | -99*
CCOc1cccc(-c2nnc3n2N=C(c2cc(OC)ccc2OC)CS3)c1 | -7% | -9% | ? | 16
Cc1nc2cc(NC(=O)Nc3ccc(N4CCOCC4)cc3)ccc2n1C | 6% | 1% | -3% | -63*
CCN(CC)CCN(Cc1cc2cc(C)ccc2[nH]c1=O)C(=S)Nc1ccccc1 | ? | -9%[46.1 µM] | -14% | -69*
COc1ccc(C(=O)N2c3ccc(C)cc3C(C)(c3ccccc3)CC2(C)C)cc1 (configuration not stated) | . | -9%[46.1 µM] | ? | -71*
O=C(CN1C(=O)C2(SCC(=O)N2c2ccc(Cl)cc2)c2ccccc21)NCCc1ccccc1 (configuration not stated) | . | -19%[46.1 µM] | 4% | 21
COc1ccc(-n2nc3c(N4CCCC(C(=O)NCc5cccc(F)c5)C4)nnc(C)c3c2C)cc1 (configuration not stated) | . | -11%[46.1 µM] | -16% | -84*
COc1ccc(OCC(=O)N2CCN(c3cccc(Cl)c3)CC2)cc1 | ? | -9% | 0% | -24
CC[n+]1ccccc1/C=C/c1ccc(N(C)C)cc1 | . | . | ? | -86*
COc1ccc(NC(=O)Nc2ccc(Cc3ccncc3)cc2)cc1OC | -1%[46.1 µM] | -7% | 22µM* | -14
CCOC(=O)N1CCc2c(sc3c2c(=O)n(-c2ccc(F)cc2)c(=O)n3CC(=O)c2ccc(Cl)cc2)C1 | -17%[46.1 µM] | -2%[46.1 µM] | -20% | -18
O=C([C@@H]1C[C@@H](Sc2nc3ccccc3[nH]2)CN1Cc1ccc(Cl)cc1)N1CCN(c2ccccc2F)CC1 | . | . | 10% | .
O=C1C(=O)N(C2CCN(C(=O)c3ccccc3Cl)CC2)CCN1Cc1ccc(F)cc1 | . | 15%[46.1 µM] | -3% | -5
Cc1c(O)ccc(/C=N/Nc2nc(-c3cccnc3)nc3ccccc23)c1O | . | . | 42% | -75*
Cc1cccc(C)c1Nc1ncnc(N)c1[N+](=O)[O-] | 16% | 4% | -17% | -23
C/C(CCC(=O)OC[C@H]1O[C@H](C#Cc2ccccc2)C=C[C@@H]1Oc1ccc(C)cc1)=N\OC[C@@H](O)COCc1ccco1 | -10%[14.2 µM] | . | . | .
Cc1cccc(-n2ncc3c2CCCC3NC(=O)CCc2cccnc2)c1C (configuration not stated) | . | . | 0% | -63*
SMILES | MARV entry inh | Lassa entry inh | FMDV antiviral | HCMV inh
CCOc1ccc(NC(=O)c2ccc(F)c(S(=O)(=O)N(CC)Cc3ccccc3)c2)cc1 | . | ? | ? | -97*
COc1ccc(N2C(=O)[C@@H]3C[C@H]2CN3Cc2cccn2-c2nccs2)cc1Cl | . | . | 4% | .
CN(C)c1ccc(C=Cc2nccc3ccccc23)cc1 | . | . | 32% | 8
COc1ccc(OC)c(-c2nnc3n2N=C(c2ccc(OC)c(OC4CCOC4)c2)CS3)c1 (configuration not stated) | . | . | -17% | -75*
COC(=O)c1ccccc1NS(=O)(=O)c1cc2c(cc1C)N(C)CCO2 | . | 10µM* | 79% | ?
CCOC(=O)c1ccc(P(=O)(c2ccccc2)c2ccccc2)cc1 | . | . | 8% | -97*
CCCCN(CC)CCNC(=S)Nc1ccc2nc(N3CCN(C)CC3)cc(C)c2c1 | 3.5µM* | ? | -11% | -3
CCCNCC(=O)Nc1cccc(S(=O)(=O)NC2=NCCCCC2)c1 | 3% | 14% | -13% | 0
S=C1SCN(Cc2cccs2)CN1Cc1cccs1 | . | . | 2% | ?
CN(C)C(=O)CCc1ccc2c3c([nH]c2c1)[C@]1(C)[C@@H](C(=O)N2CCCCC2)C[C@H](CC(=O)NCCN2CCOCC2)C(=O)N1CC3 | 9% | . | -8% | -19
Cc1nc(N=Nc2cc(S(=O)(=O)O)ccc2S(=O)(=O)O)c(COP(=O)(O)O)c(C=O)c1O | . | . | -13% | .
COc1cc2ccnc(Cc3cccc(OC)c3OC)c2cc1OC | 20%[46.1 µM] | . | ? | -72*
COc1ccc(C(=O)Nc2cc(C(F)(F)F)ccc2-n2cnc3ccccc32)cc1 | ? | 0% | 15% | -73*
N#CC1=C(N)N(c2cccc(Cl)c2)C2=C(C(=O)CCC2)C1c1cc(CN2CCOCC2)cs1 (configuration not stated) | -9%[46.1 µM] | 11%[46.1 µM] | -15% | -11
COCCCNC(=O)CSc1nc2cc3c(cc2c(=O)n1CCCCCC(=O)NCc1ccc2c(c1)OCO2)OCO3 | . | ? | -13% | 7
Cc1cc(C)c2c(CC(=O)NC(C)C)coc2c1 | -18%[46.1 µM] | -1% | 4% | -61*
O=c1cc(C(F)(F)F)[nH]c2ccc(C(F)(F)F)cc12 | ? | ? | ? | -97*
O=c1c2cnn(-c3ccccc3)c2nc(-c2ccco2)n1-c1ccccc1 | ? | ? | 14µM* | -71*
COc1ccccc1CNC(=O)C1CCCN1S(=O)(=O)c1ccc2c(c1)C(C)(C)C(=O)N2C (configuration not stated) | . | . | . | -6
O=[N+]([O-])c1ccc(O)c(/C=N\N=C2c3ccccc3-c3ccccc32)c1 | 14µM* | ? | ? | -89*
O=C(C[n+]1cc(-c2ccc(F)cc2)n2c1CCC2)Nc1nc(-c2ccc(F)cc2)cs1 | 13% | 16% | -13% | 119
CCC(C)NC(=O)Cn1ncc2c([nH]c3ccc(C)cc32)c1=O (configuration not stated) | . | ? | -5% | -5
CCOc1ccc(N2C(=O)/C(=C\c3cccs3)C(=O)NC2=S)cc1 | -29%[46.1 µM] | 3% | -92% | 38
CC(C)(C)C1CCc2nc(NC(=O)c3cccc(Cl)c3)sc2C1 (configuration not stated) | ? | 1%[46.1 µM] | 2µM* | -90*
O=C1CCCC/C1=C/Nc1cccc(C(F)(F)F)c1 | 1% | 0% | 37% | -29
